The source made the active and inactive calls. The calls were made as follows: active = hit-call score of the fitted dose curve at least 0.9, where 1 is the maximum; inactive = score below 0.9.
Experiments:
Details in all cases: mRNA level, 48 h; actives raise or lower the signal
[1] = read-out: sulfotransferase 2A1 (SULT2A1), SULT2A1 (gene 6822); test: LTEA_HepaRG_SULT2A1: Life Technologies and Expression Analysis (LTEA) Assay for sulfotransferase 2A1 (SULT2A1) using HepaRG (AID 2283531)
Procedure, shortened: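 Gene-expression endpoint in a human liver cell line: SULT2A1 mRNA change after 48 h chemical treatment, curves fitted in both directions relative to 0.5% DMSO vehicle. Concentrations spanned eight half-log steps from 100 uM.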

[2] = read-out: Transforming Growth Factor (TGFA), TGFA (gene 7039); test: LTEA_HepaRG_TGFA: Life Technologies and Expression Analysis (LTEA) Assay for Transforming Growth Factor (TGFA) using HepaRG (AID 2283532)
Procedure, shortened: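 Differentiated human HepaRG cells, plated 48 h then switched to serum-free induction medium, were exposed in duplicate for 48 h to 8-point half-log series from 100 uM in 0.5% DMSO. TGFA mRNA measured by qRT-PCR, normalized to ACTB/GAPDH/POLR2A, bidirectional fit versus DMSO.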

[3] = read-out: Transforming Growth Factor (TGFB1), TGFB1 (gene 7040); test: LTEA_HepaRG_TGFB1: Life Technologies and Expression Analysis (LTEA) Assay for Transforming Growth Factor (TGFB1) Transporter using HepaRG (AID 2283533)
Procedure, shortened: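 Eight-point concentration-response (max 100 uM, half-log) in HepaRG under serum-free induction conditions, 48 h. TGFB1 mRNA by qRT-PCR, housekeeping-normalized.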

TIMP1, TIMP1 (gene 7076) = test: LTEA_HepaRG_TIMP1: Life Technologies and Expression Analysis (LTEA) Assay for TIMP1 using HepaRG (AID 2283534);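 also: TaqMan qRT-PCR signal normalized to ACTB GAPDH and POLR2A housekeeping genes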
Procedure, shortened: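 TIMP1 induction or repression in HepaRG cells after 48 h chemical exposure (eight concentrations, highest 100 uM), assessed by normalized qRT-PCR with bidirectional fitting to DMSO controls.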

[4] = read-out: Tumor necrosis factor receptor 1 (TNFRSF1A), TNFRSF1A (gene 7132); test: LTEA_HepaRG_TNFRSF1A: Life Technologies and Expression Analysis (LTEA) Assay for Tumor necrosis factor receptor 1 (TNFRSF1A) using HepaRG (AID 2283535)
Procedure, shortened: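 Assay uses 48 h chemical treatment of differentiated HepaRG monolayers, tested in duplicate at eight concentrations from 100 uM downward in 0.5% DMSO. mRNA is normalized to ACTB, GAPDH and POLR2A, with induction or suppression fitted relative to vehicle.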

[5] = read-out: Thyroid Hormone Responsive (THRSP), THRSP (gene 7069); test: LTEA_HepaRG_THRSP: Life Technologies and Expression Analysis (LTEA) Assay for Thyroid Hormone Responsive (THRSP) using HepaRG (AID 2283536)
Protocol: (§1) LTEA_HepaRG is a cell based, multiplexed-readout assay that uses HepaRG, a human liver cell line, with measurements taken at 48 hours after chemical dosing on a 96-well plate.LTEA_HepaRG_THRSP is one of 102 assay component(s) measured in the LTEA HepaRG cell culture assay. It is a marker of NR mediated metabolism.Data from the assay component LTEA_HepaRG_THRSP was analyzed into 1 endpoint. This assay endpoint, LTEA_HepaRG_THRSP, was analyzed with bidirectional fitting relative to DMSO as the negative control and baseline of activity. Using a type of inducible reporter, measures of mRNA induction for gain or loss-of-signal activity can be used to understand regulation of transcription factor activity. To generalize the intended target to other relatable targets, this assay endpoint is annotated to the growth factor intended target family, where the subfamily is NR mediated metabolism.
(§2) A total of 1060 chemcials from the ToxCast library were tested in eight-point concentration-response experiments. Cell culture and cytotoxicity assays were conducted at Thermo Fisher Scientific's Custom Services facility (Madison, WI). […] Fluidigm's 96.96 Dynamic ArrayTM (Fluidigm, Amsterdam, the Netherlands) technology was used for gene expression analyses by quantitative reverse transcription polymerase chain reaction (qRT-PCR, performed by Quintiles/Expression Analysis, Durham, NC)89. […]

[6] = read-out: Cellular tumor antigen p53 (Homo sapiens) (UniProt P04637); test: LTEA_HepaRG_TP53: Life Technologies and Expression Analysis (LTEA) Assay for Tumor Protein P53 (TP53) using HepaRG (AID 2283537)
Protocol: as §1, with “plate.LTEA_HepaRG_TP53” for “plate.LTEA_HepaRG_THRSP”, “Oxidative Stress.Data” for “NR mediated metabolism.Data”, “LTEA_HepaRG_TP53” for “LTEA_HepaRG_THRSP”, “LTEA_HepaRG_TP53,” for “LTEA_HepaRG_THRSP,”, “dna binding” for “growth factor”, “tumor suppressor.” for “NR mediated metabolism.”
as §2

[7] = read-out: UDP glucuronosyltransferase (UGT1A1), UGT1A1 (gene 54658); test: LTEA_HepaRG_UGT1A1: Life Technologies and Expression Analysis (LTEA) Assay for UDP glucuronosyltransferase (UGT1A1) using HepaRG (AID 2283538)
Procedure, shortened: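 Human liver HepaRG cultures receive test chemical for 48 h, up to 100 uM in 0.5% DMSO, with phenobarbital induction controls. UGT1A1 mRNA is measured by qRT-PCR and normalized to ACTB, GAPDH and POLR2A.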

[8] = read-out: UDP glucuronosyltransferase (UGT1A6), UGT1A6 (gene 54578); test: LTEA_HepaRG_UGT1A6: Life Technologies and Expression Analysis (LTEA) Assay for UDP glucuronosyltransferase (UGT1A6) using HepaRG (AID 2283539)
Procedure, shortened: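 Measures mRNA change in HepaRG hepatic cells exposed 48 h to chemicals (eight-point, maximum 100 uM, 0.5% DMSO vehicle) in serum-free induction medium. Expression normalized to endogenous controls; DMSO served as negative control and baseline.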

[9] = read-out: X-box binding protein 1 (XBP1), XBP1 (gene 7494); test: LTEA_HepaRG_XBP1: Life Technologies and Expression Analysis (LTEA) Assay for X-box binding protein 1 (XBP1) using HepaRG (AID 2283540)
Protocol: as §1, with “plate.LTEA_HepaRG_XBP1” for “plate.LTEA_HepaRG_THRSP”, “Diseases associated with XBP1 including Major Affective Disorder 7 and Bipolar Disorder.Data” for “NR mediated metabolism.Data”, “LTEA_HepaRG_XBP1” for “LTEA_HepaRG_THRSP”, “LTEA_HepaRG_XBP1,” for “LTEA_HepaRG_THRSP,”, “dna binding” for “growth factor”, “basic leucine zipper.” for “NR mediated metabolism.”
as §2, with “experiments.” for “experiments. Cell culture and cytotoxicity assays were conducted at Thermo Fisher Scientific's Custom Services facility (Madison, WI).”

Measured: outcome

Sequence of Cellular tumor antigen p53 (Homo sapiens) (P04637 whole entry, looked up): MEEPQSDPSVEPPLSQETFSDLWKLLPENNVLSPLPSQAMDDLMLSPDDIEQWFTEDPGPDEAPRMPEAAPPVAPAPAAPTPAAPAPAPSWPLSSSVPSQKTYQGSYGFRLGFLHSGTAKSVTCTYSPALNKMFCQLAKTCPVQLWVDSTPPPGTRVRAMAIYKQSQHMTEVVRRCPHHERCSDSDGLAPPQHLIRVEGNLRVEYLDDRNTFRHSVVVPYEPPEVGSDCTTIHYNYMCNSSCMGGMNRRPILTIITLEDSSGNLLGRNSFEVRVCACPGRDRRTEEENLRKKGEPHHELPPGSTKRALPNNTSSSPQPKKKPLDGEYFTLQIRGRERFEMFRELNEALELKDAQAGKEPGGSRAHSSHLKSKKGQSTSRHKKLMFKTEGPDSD

CS(=O)(=O)OCCCCOS(C)(=O)=O
inactive: [1] | [2] | [3] | TIMP1, TIMP1 (gene 7076) | [4] | [5] | [6] | [7] | [8] | [9]

Source: PubChem BioAssay (EPA / NIEHS)
